MITF act = activators of MITF-driven TRPM1 promoter activity in SK-MEL-5 cells | SK-MEL-5 TRPM1-promoter luciferase, 24 h; % of positive control, neutral wells = 0 | activation, % at 12.5 µM | 0.75% of 300,000 active;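 active means mean activation of at least 80% with every replicate also reaching 80%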;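 further: 0% = neutral control wells and 100% = parthenolide positive control wells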
HSF1 inhib = HSF1 inhibition. NIH3T3-HGL HSE-luciferase, MG132-induced, luminescence 8 h; stronger effect = lower value. activity change, negative = inhibition, % at 7.5 µM (by protocol). 0.77% of 300,000 active. AID 2098;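 active means more than half of replicate wells show activity change below -50%, luminescence cut by over half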;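 further: luciferase reports HSF-1 transcriptional activity via heat shock element; 0% = median of DMSO wells and -100% = zero luminescence signal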
HSF-1 act = increases HSF-1 driven luciferase reporter signal | NIH3T3-HGL HSF-1 luciferase reporter, MG132, 8 h; 100% = twice DMSO control signal | activation, % at 9 µM | 1.7% of 300,000 active | AID 504408;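 active means mean replicate activation of at least 50% with a set share of replicates each reaching 50%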;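 further: 0% = median of the neutral control wells and 100% = twice that signal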
esBAF inh = inhibitors of esBAF chromatin remodeling in mouse ES cells; 2% of 350,000 active; Bmi1-luciferase knock-in reporter, 24 h; 100% = twice the neutral-well signal; reporter increase, % at 12.5 µM; in the data active means activation above about 40%;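 further: 0% = median of the plate's neutral control wells and 100% = double that signal; a rise in the Bmi1 reporter signal indicates esBAF inhibition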
Wnt bcat act = activates Wnt/beta-catenin signaling in a reporter cell assay. 1.2% of 300,000 active. activation, % at 9.35 µM. activator, plate reader. AID 743398; in the data active means activation above about 30%, passing the limit was not always enough;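 further: 0% = neutral control wells and 100% = positive control wells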
* hit, by the source's call; ? = inconclusive; . = no result given; ! = not confirmed by another sample. An excerpt weighted towards active compounds, which were near 3.8% of everything screened.

SMILES | MITF act | HSF1 inhib | HSF-1 act | esBAF inh | Wnt bcat act
Fc1ccc(N/N=C/c2ccncc2)c(F)c1 | 63 | 9 | 43 | . | 18
COc1ccc(C(=O)/C=C/c2ccccc2C(F)(F)F)cc1 | -15 | . | . | 14 | 34*
COc1ccc(NC(=O)Nc2ccc3c(c2)C(=O)N([C@H](C)CO)C[C@H](C)[C@H](CN(C)Cc2ccc4c(c2)OCO4)OCCCC[C@H](C)O3)cc1 | . | . | . | -6 | .
N#Cc1c(-c2ccccc2)ccnc1Oc1ccccc1 | 47 | -18 | -37 | 49* | .
CCOc1ccc(CN(C(=O)c2ccccn2)c2ccc(OC)c(Cl)c2)cc1 | 21 | 15 | 23 | 46* | 3
O=C(CN1C(=O)S/C(=C\C=C\c2ccccc2)C1=O)Nc1ccccc1C(=O)O | 5 | 0 | 15 | . | 2
COCCNc1c([N+](=O)[O-])c(=O)n(-c2ccccc2)c2ccccc12 | 5 | 21 | 69* | . | 3
CSc1ccccc1C(=O)N1CCN(c2ncccn2)CC1 | -6 | -70* | -77 | . | 3
O=C(Nc1ccccc1[N+](=O)[O-])C1COc2ccccc2O1 (stereo unspecified) | 76 | 23 | 42 | 45* | 14
CN1C(=O)c2cc(NC(=O)Cc3cccs3)ccc2OC[C@H]2O[C@@H](CC(=O)N[C@@H]3CCN(Cc4ccccc4)C3)CC[C@@H]21 | . | . | . | -12 | .
CC(C)OC(=O)c1cccc(NC(=O)c2ccccc2)c1 | 83* | 18 | 19 | . | ?
COc1ccccc1NC(=O)CN1CCN(CC(=O)Nc2ccc(Cl)c(C(F)(F)F)c2)CC1 | -10 | . | . | -8 | .
O=C(NC1CCC1)[C@@H]1[C@@H](CO)[C@@H]2Cn3c(ccc(/C=C/c4ccccc4)c3=O)[C@@H]2N1Cc1cncnc1 | . | . | . | -5 | .
Cc1cnc(C(=O)Nc2ccccc2-n2cccc2)cn1 | -3 | -60* | -68 | -3 | .
O=C(Nc1ccc(F)cc1)N[C@H]1C=C[C@H](CC(=O)N2CCOCC2)O[C@H]1CO | . | . | . | -7 | .
Cc1ccc(-c2[nH]ncc2C(=O)c2ccc(Br)cc2)c(O)c1 | 3 | 15 | 71* | . | 0
Cc1ccc(Nc2nc3ccccc3o2)cc1F | 12 | . | . | 14 | 31*
C[C@@H]1CCCCO[C@@H](CN(C)S(=O)(=O)c2cn(C)cn2)[C@H](C)CN([C@H](C)CO)C(=O)c2cc(NC(=O)c3ccccc3)ccc2O1 | . | . | . | 1 | .
O=c1[nH]c2ccccc2nc1CCc1ccccc1 | 78 | 8 | 10 | . | 31*
Cc1ccc(-c2cnc3ccccc3n2)cc1C | -16 | 8 | 26 | -33 | 40*
O=C(NCc1ccncc1)Nc1ccc2c(c1)OCO2 | 4 | 1 | 39 | . | -1
O=C(/C=C/c1cc2ccccc2o1)c1ccccc1O | ? | 26 | 31 | . | 39*
c1cc(CNc2ccc3c(c2)OCCO3)ccn1 | -10 | -78* | -80 | -22 | .
COc1ccccc1S(=O)(=O)N(C)C[C@@H]1Oc2cc(C#CCC(C)C)ccc2S(=O)(=O)N([C@@H](C)CO)C[C@@H]1C | . | . | . | 1 | .
CCCC(=O)Nc1ccc2c(c1)C(=O)N(C)C[C@@H](OC)[C@@H](C)CN(C(=O)CN(C)C)[C@H](C)CO2 | . | . | . | -2 | .
SMILES | MITF act | HSF1 inhib | HSF-1 act | esBAF inh | Wnt bcat act
Cc1ccn(CC(=O)N2CCCC(N3CCN(c4ccc(F)cc4)CC3)C2)n1 (stereo unspecified) | 1 | 19 | 67* | 7 | -3
Cc1ccc(S(=O)(=O)Nc2ccc3c(c2)C(=O)N([C@H](C)CO)C[C@H](C)[C@H](CN(C)C(=O)c2ccccc2)OCCCC[C@H](C)O3)cc1 | . | . | . | 7 | .
CCOC(=O)c1cc2c(=O)n3ccccc3nc2n(Cc2ccco2)c1=NC(=O)c1ccccc1OC | 16 | 49 | 100* | 6 | -1
Cc1c(-c2ccc(Cl)cc2)[n+](=O)c2c(n1[O-])CCCC2 | . | 7 | 39 | . | -1
O=C(Nc1ccc(CN2CCOCC2)cc1)c1ccc(Br)cc1 | . | 10 | 5 | ? | 0
CC(=O)Nc1ccc(NC(=O)C(C)OC(=O)/C(C#N)=C/c2ccc(N(C)C)cc2)cc1 (stereo unspecified) | 81* | 21 | 18 | 66* | 20
Brc1ccc(-c2csc(-c3ccncc3)n2)cc1 | ? | 25 | 39 | . | 55*
O=C(N[C@H]1C=C[C@H](CC(=O)N2CCc3ccccc3C2)O[C@@H]1CO)C1CC1 | . | . | . | -4 | .
O=C(Nc1cccc(Cl)c1Cl)c1csc([C@H]2C[C@H](O)[C@@H](CO)O2)n1 | . | . | . | 77* | 42*
O=C(Nc1nccs1)c1cc2c(s1)-c1ccccc1OC2 | 41 | 23 | 38 | 103* | ?
C[C@@H]1CCCCO[C@H](CN(C)C(=O)CCC(F)(F)F)[C@H](C)CN([C@@H](C)CO)C(=O)c2cc(NC(=O)CCCN(C)C)ccc2O1 | . | . | . | -1 | .
Cc1ccnc(NC(=O)c2cccc(S(=O)(=O)N3CCOCC3)c2)c1 | 2 | 6 | -1 | 50* | 22
C[C@H]1CCCCO[C@@H](CN(C)S(C)(=O)=O)[C@@H](C)CN([C@@H](C)CO)C(=O)c2cc(N(C)C)ccc2O1 | . | . | . | -9 | .
COc1cc(CC(=O)O)c(C(C)=O)cc1OC | -12 | -7 | -1 | 48* | .
CCOc1cc(/C=N/NC(=O)c2ccc3c(c2)OCCO3)cc(Br)c1O | 9 | -73* | -74 | ? | 6
CC(=O)NCCNC(=O)c1ccc(CSc2ccc(Cl)cc2)cc1 | 65 | 69 | 68* | 54* | -2
Oc1ccc(-c2nccc(-c3ccc(Br)cc3)n2)cc1 | 44 | 10 | 21 | ? | 5
Cc1cc(C)c(C#N)c(SCC(=O)NC(C)(C)C)n1 | 18 | -65* | -74 | 6 | -1
CCCN(C)C[C@H]1Oc2ncc(-c3ccccc3F)cc2C(=O)N([C@@H](C)CO)C[C@H]1C | . | . | . | -17 | .
CC(=O)/C(=C(/O)c1ccccc1)c1nc2ccccc2[nH]1 | 85* | 3 | 5 | 37 | 6
CCOc1cccc(/C=N/NC(=O)c2cccnc2)c1O | . | 4 | 4 | -3 | 2
CN1C(=O)c2cc(NS(C)(=O)=O)ccc2OC[C@@H]2O[C@@H](CC(=O)N3CCOCC3)CC[C@@H]21 | . | . | . | -3 | .
CCn1c(C)cs/c1=N\S(=O)(=O)c1ccccc1 | -1 | 3 | -5 | -4 | -1
Clc1ccc(/C=N/N2CCCCC2)cc1 | 94* | 5 | 0 | . | 33*
COc1ccccc1C(=O)N/C(N)=N/c1nc2ccccc2o1 | 27 | 17 | 50 | 51* | 0
SMILES | MITF act | HSF1 inhib | HSF-1 act | esBAF inh | Wnt bcat act
O=C(COc1ccc(Cl)cc1)Nc1cccc(-c2ccc(N3CCOCC3)nn2)c1 | 71 | 32 | 55* | -38 | 30
C[C@@H]1CCCCO[C@H](CN(C)C(=O)c2ccncc2)[C@@H](C)CN([C@H](C)CO)C(=O)c2cc(NC(=O)c3ccncc3)ccc2O1 | . | . | . | 0 | .
Cc1ccc(S(=O)(=O)Nc2ccc3c(c2)C(=O)N([C@@H](C)CO)C[C@@H](C)[C@H](CN(C)C(=O)Cc2ccccc2)OCCCC[C@H](C)O3)cc1 | . | . | . | 8 | .
CCCCN(C)C(=O)c1cc2cc3cc(OC)ccc3nc2o1 | 68 | 17 | 30 | . | 44*
COc1ccc(NC(=O)Nc2ccc3c(c2)C(=O)N([C@H](C)CO)C[C@@H](C)[C@H](CN(C)C(=O)Nc2ccc(OC)cc2)O3)cc1 | . | . | . | 1 | .
COc1ccc(CCNS(=O)(=O)CCNC(=O)c2ccccc2)cc1 | 0 | 0 | 7 | 4 | 0

Source: PubChem BioAssay (Broad Institute)
